HCMV inh = blocks human cytomegalovirus replication | HFF cells, HCMV-luciferase reporter, 72 h; stronger effect = lower value | hit rate 4.5% among 410,000 | activity change, negative = inhibition, % at 57.5 µM; in the data active means activity change below about -60%; inconclusive means no clear call, values can overlap the other calls; inactive means above about -39%
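Steps: HFFs plated, 16 h 37C; compounds added; HCMV-luciferase added to MOI 1 PFU/cell; 72 h 37C; OneGlo reagent, 5 min room temperature; luminescence read, normalized to controls.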
Pf growth 96h = P. falciparum growth inhibition at 96 hours; P. falciparum luciferase reporter growth, 96 h; Potency, µM (top dose mostly 28.7 µM), most hits filed as inhibitors; hit rate 6.9% among 320,000
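Two-generation exposure (96 h) targets delayed-death phenotype. Reporter parasites carrying integrated firefly luciferase, in red cells at 2% hematocrit and 0.05% parasitemia final, kept at 37 C, 5% CO2; luminescence loss indicates inhibition.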
Pf growth 48h = P. falciparum growth inhibition at 48 hours (one generation) | P. falciparum luciferase growth in erythrocytes, 48 h | Potency, µM (doses to about 28.7 µM), hits mostly inhibitors | hit rate 5.9% among 310,000 | AID 504832
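Cell-based growth assay: transgenic P. falciparum expressing firefly luciferase, cultured in red cells within RPMI 1640 containing 0.5% w/v Albumax, 24 mM bicarbonate and gentamycin. A drop in luciferase activity indicates inhibition.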
Cycloheximide cs = affects cycloheximide protein synthesis inhibition readout, counter-screen. cell reporter, cycloheximide protein synthesis inhibition counterscreen. max response, %. hit rate 12% among 300,000. AID 2314; in the data active means max response mostly above about 13%, no sharp cut-off; inactive means mostly below about 14%; further: read at 38.3 µM for the half of the compounds with a filed dose
Shiga inhibitor = Shiga toxin inhibition; Vero cells, Shiga toxin protein synthesis inhibition reporter; inhibition, % at 38.7 µM; hit rate 9.2% among 290,000; in the data active means inhibition mostly above about 28%, no sharp cut-off; inactive means mostly below about 43%
Of the large screens only hits and unclear results are named; the others gave an inactive call. Most compounds without a hit are left out; they make up all but 20% or so of the library. Unless noted, the call rests on the fitted dose curve; in most records, active means well fitted inhibition curve with a large enough effect; inconclusive means small, poorly fitted or top-dose-only effect, or another doubt; inactive means no such curve, though single readings can be large or run the other way.

CCOc1ccc2nc(SCc3ccc(F)cc3)sc2c1	Cycloheximide cs 37, Shiga inhibitor 36
O=C(Nc1ncc(Cc2ccccc2)s1)C1COc2ccccc2O1 (centres undefined)	Cycloheximide cs 43.5, Shiga inhibitor 125.9
Cc1cc(C)c(NC(=O)CN(C2CCCCC2)C2CCCCC2)c(C)c1	Pf growth 48h inconclusive (no result: Pf growth 96h)
O=C(CN1C(=O)NC2(CCCc3ccccc32)C1=O)N1CCN(C(=O)c2ccco2)CC1 (centres undefined)	none (no result: Pf growth 96h)
N#C/C(=C\c1ccccc1OCC(=O)O)c1nc2ccccc2[nH]1	Cycloheximide cs 8.3 (no result: Pf growth 48h)
CN(C)CCOc1ccc2c(c1)C(=O)C(=Cc1ncc([N+](=O)[O-])n1C)C2	HCMV inh -98.5 (no result: Pf growth 96h, Pf growth 48h, Cycloheximide cs, Shiga inhibitor)
CCC1(O)c2ccccc2-c2ncccc21 (centres undefined)	none
Cc1ccc(C)c(N2CCN(S(=O)(=O)c3c(C)noc3/C=C/N(C)C)CC2)c1	Pf growth 48h inconclusive
COc1cccc(OCc2cc(C(=O)N(C)Cc3nc(C)cs3)no2)c1	Pf growth 96h 6.57µM, Cycloheximide cs 55.6, Shiga inhibitor 107.6
CCOC(=O)c1cnc2c(Cl)cccc2c1NCCN1CCOCC1	none
Cc1[nH]nc2c1C(c1ccccn1)N(c1ccc(Br)cc1)C2=O (centres undefined)	HCMV inh -66 (no result: Pf growth 96h)
COC(=O)c1cccc(NC(=O)c2cnoc2C)c1	Cycloheximide cs 28, Shiga inhibitor 52
CC(C)NC(=O)c1ccc(-n2c(=S)[nH]c3ccccc3c2=O)cc1	HCMV inh -84
C(=Nc1ccc(N2CCOCC2)cc1)c1c[nH]c2ccccc12	Cycloheximide cs 41.9, Shiga inhibitor 89.0
O=C(COC(=O)c1nn(-c2ccccc2C(F)(F)F)cc1O)c1ccc(OC(F)F)cc1	none (no result: Cycloheximide cs, Shiga inhibitor)
O=C1CC(N2CCCc3ccccc32)C(=O)N1c1ccccc1 (centres undefined)	Pf growth 96h 12µM
Cc1c(C)c2c(OCC(=O)NCc3cccnc3)cc3c(c2oc1=O)CCC(C)(C)O3	Pf growth 96h inconclusive
Cc1ccc(OCC(=O)Nc2ccccc2N2CCCC2)c(C)c1	HCMV inh -63, Pf growth 48h 12µM
C/C(CC(=O)Nc1ccc(Cl)cc1Cl)=N\NC(=O)c1cnccn1	Cycloheximide cs 32.5, Shiga inhibitor 58.9
O=C(N/N=C(\Cc1ncc[nH]1)c1ccccc1)c1ccccc1	HCMV inh -78, Pf growth 96h inconclusive
S=C(NCc1ccccn1)Nc1ccc(Cl)cc1Cl	Cycloheximide cs 45
Cc1c(C(=O)N2CCC(C)CC2)c(S(=O)(=O)NCc2ccc(Br)cc2)c(C)n1C	none (no result: Pf growth 96h, Pf growth 48h, Cycloheximide cs, Shiga inhibitor)
COc1ccc(CCNC(=O)c2ccc(CNS(=O)(=O)c3ccc(C(C)(C)C)cc3)cc2)cc1OC	Pf growth 96h 13.1µM, Pf growth 48h inconclusive
COC(=O)c1c(NC(=O)COc2ccc(Cl)cc2)sc2c1CC(C)(C)NC2(C)C	Pf growth 96h inconclusive, Pf growth 48h inconclusive
N#Cc1cccc(-c2csc(N3CCC(C(N)=O)CC3)n2)c1	none (no result: HCMV inh, Cycloheximide cs, Shiga inhibitor)
Cc1ccc(Cl)cc1NC(=O)C1CCN(c2nc3ccccc3n3cccc23)CC1	none (no result: Pf growth 96h, Pf growth 48h, Cycloheximide cs, Shiga inhibitor)
C/C(=N\S(=O)(=O)c1ccc(C)cc1)NC(=S)Nc1ccc(C)cc1	Cycloheximide cs 40.5, Shiga inhibitor 118.1
COC(=O)C1=C(C(=O)OC)[C@@H]2N(C)c3ccccc3[C@@]23C[C@@H](C(=O)OC)N(C(=O)c2ccc(Br)cc2)C3=N1	none
COc1ccccc1NC(=O)Cn1c(=O)n(-c2cccc(C)c2)c(=O)c2c1c1cc(C)ccc1n2C	none (no result: Pf growth 96h, Pf growth 48h, Cycloheximide cs, Shiga inhibitor)
CC1(C)C/C(=N\NC(=S)Nc2ccccc2F)c2cc(O)ccc2O1	Pf growth 96h 10.4µM, Pf growth 48h 13.1µM
COc1ccc(C(c2nnnn2-c2c(C)cccc2C)N2CCC(n3c(=O)[nH]c4ccccc43)CC2)cc1 (centres undefined)	HCMV inh -69.0 (no result: Pf growth 96h, Pf growth 48h, Cycloheximide cs, Shiga inhibitor)
O=c1cc(/C=C/c2c(F)cccc2Cl)[nH]c2ccccc12	Pf growth 48h 0.928µM, Cycloheximide cs 54.2, Shiga inhibitor 63.4
O=C(Nc1nnc(Cc2ccccc2)s1)c1cccs1	Cycloheximide cs 25
COc1ccc(C2Nc3ccccc3C(=O)N2c2ccccc2)cc1CN1CCOCC1 (centres undefined)	Pf growth 96h inconclusive

Screening results deposited in PubChem by National Center for Advancing Translational Sciences (NCATS).
